Data taken from PubChem BioAssay AID1159580 (chemical genetic matrix, 2015).
Screen size: about 5,500 compounds; about 2,000 (36%) were called active. Roughly 18% stayed inconclusive and do not appear here. Rule as the data show it: active = normalized growth mostly below about 0.91 (no sharp cut-off); inconclusive = no clear call, values can overlap the other calls; inactive = mostly above about 0.92. The list shows a part of the results.

Assay: chemical genetic growth profiling, strain panel (AID 1159580);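 also: tested at 20 µM; growth read once vehicle control cultures reached saturation at 30 °C; 1 = growth at the plate median or of vehicle wells; lower values mean less growth of the strain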
Conditions: S. cerevisiae deletion strains, growth OD
[1] = locus YHR030C, strain SLT2, active compounds read low
[2] = locus YHR079C, strain IRE1, active compounds read low
[3] = locus YJL095W, strain BCK1, active compounds read low
[4] = locus YJR066W, strain TOR1, active compounds read low
[5] = locus YLR113W, strain HOG1, active compounds read low
[6] = locus YNL183C, strain NPR1, active compounds read low
[7] = locus YOR231W, strain MKK1, active compounds read low
[8] = locus YPL256C, strain CLN2, active compounds read low

Measured: normalized growth

CO/N=C(/C(=O)NC1C(=O)N2C(C(=O)OCOC(=O)C(C)(C)C)=C(/C=C\c3scnc3C)CSC12)c1csc(N)n1 (centres undefined)
inactive: locus YAL021C, strain ccr4, active compounds read low 0.974 | locus YAL026C, strain drs2, active compounds read low 1.01 | locus YAL030W, strain snc1, active compounds read low 0.992 | locus YBL061C, strain skt5, active compounds read low 1 | locus YBR009C, strain hhf1, active compounds read low 0.98 | locus YBR023C, strain chs3, active compounds read low 1 | locus YBR171W, strain sec66, active compounds read low 1 | locus YBR231C, strain swc5, active compounds read low 0.965 | locus YBR279W, strain paf1, active compounds read low 1 | locus YCL011C, strain gbp2, active compounds read low 1 | locus YCL016C, strain dcc1, active compounds read low 1 | locus YCL069W, strain vba3, active compounds read low 0.999 | locus YCR088W, strain abp1, active compounds read low 0.999 | locus YDL005C, strain med2, active compounds read low 0.999 | locus YDL040C, strain nat1, active compounds read low 1 | locus YDR001C, strain nth1, active compounds read low 1.01 | locus YDR069C, strain doa4, active compounds read low 1.01 | locus YDR137W, strain rgp1, active compounds read low 1.03 | locus YDR159W, strain sac3, active compounds read low 0.902 | locus YDR195W, strain ref2 0.96 | locus YDR297W, strain sur2, active compounds read low 1.01 | locus YDR334W, strain swr1, active compounds read low 0.989 | locus YDR335W, strain msn5, active compounds read low 1.01 | locus YDR392W, strain spt3, active compounds read low 0.906 | locus YEL003W, strain gim4, active compounds read low 0.995 | locus YEL037C, strain rad23, active compounds read low 0.988 | locus YEL061C, strain CIN8 (second series), active compounds read low 0.985 | locus YER015W, strain faa2, active compounds read low 0.988 | locus YER016W, strain bim1, active compounds read low 1.03 | locus YER111C, strain swi4, active compounds read low 0.986 | locus YER155C, strain BEM2 (second series), active compounds read low 0.875 | locus YFR010W, strain ubp6, active compounds read low 0.998 | locus YGL167C, strain pmr1, active compounds read low 1 | locus YGL173C, strain kem1, active compounds read low 1 | locus YGL227W, strain vid30, active compounds read low 1.03 | locus YGL240W, strain doc1, active compounds read low 0.976 | locus YGL253W, strain hxk2, active compounds read low 1.01 | locus YHR013C, strain ard1, active compounds read low 1 | locus YHR027C, strain rpn1, active compounds read low 1 | [1] 1.05 | [2] 1.04 | locus YHR142W, strain chs7, active compounds read low 1.02 | locus YJL092W, strain hpr5, active compounds read low 0.995 | locus YJL095W, strain BCK1 (second series), active compounds read low 0.994 | [3] 1.01 | locus YJL115W, strain asf1, active compounds read low 1 | locus YJL129C, strain trk1, active compounds read low 1.01 | locus YJL154C, strain vps35, active compounds read low 0.996 | locus YJL164C, strain tpk1, active compounds read low 0.989 | locus YJL166W, strain qcr8, active compounds read low 1 | locus YJL187C, strain SWE1, active compounds read low 1 | [4] 1.01 | locus YKL160W, strain elf1, active compounds read low 1 | locus YKR026C, strain gcn3, active compounds read low 0.994 | locus YKR091W, strain srl3, active compounds read low 0.993 | locus YLL001W, strain dnm1, active compounds read low 0.953 | locus YLL026W, active compounds read low 0.996 | locus YLL041C, strain sdh2, active compounds read low 0.997 | locus YLR027C, strain aat2, active compounds read low 1 | [5] 0.962 | locus YLR221C, strain rsa3, active compounds read low 0.994 | locus YLR258W, strain gsy2, active compounds read low 1.01 | locus YLR262C, strain YPT6 (second series), active compounds read low 0.992 | locus YLR320W, strain mms22, active compounds read low 0.955 | locus YLR342W, strain FKS1, active compounds read low 1.01 | locus YLR357W, strain rsc2, active compounds read low 0.942 | locus YLR370C, strain arc18, active compounds read low 0.991 | locus YLR384C, strain iki3, active compounds read low 1.02 | locus YML120C, strain ndi1, active compounds read low 0.995 | locus YMR058W, strain fet3, active compounds read low 0.991 | locus YMR125W, strain sto1, active compounds read low 0.981 | locus YMR129W, active compounds read low 0.992 | locus YMR205C, strain PFK2, active compounds read low 0.99 | locus YMR231W, strain pep5, active compounds read low 0.994 | locus YNL071W, strain lat1, active compounds read low 0.999 | [6] 0.981 | locus YNL209W, strain ssb2, active compounds read low 1.01 | locus YNL248C, strain rpa49, active compounds read low 1.01 | locus YNL322C, strain KRE1 (second series), active compounds read low 0.984 | locus YNR049C, strain mso1, active compounds read low 0.991 | locus YOR001W, strain rrp6, active compounds read low 0.973 | locus YOR070C, strain gyp1, active compounds read low 1 | locus YOR080W, strain dia2, active compounds read low 0.996 | locus YOR083W, strain WHI5, active compounds read low 0.95 | locus YOR106W, strain vam3, active compounds read low 1.01 | [7] 1.01 | locus YOR265W, strain rbl2, active compounds read low 0.998 | locus YOR270C, strain vph1, active compounds read low 1.04 | locus YOR290C, strain snf2, active compounds read low 1.01 | locus YPL051W, strain arl3, active compounds read low 1.01 | locus YPL078C, strain atp4, active compounds read low 0.998 | locus YPL106C, strain sse1, active compounds read low 1.01 | locus YPL240C, strain hsp82, active compounds read low 1 | [8] 1.03

Cc1cc2nc3c(Cl)c(O)c4ccccc4c3nc2cc1C
active: locus YDR477W, strain SNF1, active compounds read low 0.634 | [1] 0.55 | locus YKL048C, strain ELM1, active compounds read low 0.737 | locus YLR133W, strain CKI1, active compounds read low 0.679 | locus YMR205C, strain PFK2 (second series), active compounds read low 0.726 | locus YNL020C, strain ARK1, active compounds read low 0.617 | locus YOR061W, strain CKA2, active compounds read low 0.43 | locus YPL031C, strain PHO85, active compounds read low 0.643 | locus YPL204W, strain HRR25, active compounds read low 0.646
inactive: locus YAR019C, strain CDC15, active compounds read low 0.966 | locus YBL105C, strain PKC1, active compounds read low 0.961 | locus YBR135W, strain CKS1, active compounds read low 0.949 | locus YBR136W, strain MEC1, active compounds read low 0.965 | locus YBR160W, strain CDC28, active compounds read low 0.96 | locus YDL017W, strain CDC7, active compounds read low 0.965 | locus YDL028C, strain MPS1, active compounds read low 0.959 | locus YDL101C, strain DUN1, active compounds read low 0.981 | locus YDL108W, strain KIN28, active compounds read low 0.954 | locus YDL132W, strain cdc53, active compounds read low 0.966 | locus YDL214C, strain PRR2, active compounds read low 0.818 | locus YDR052C, strain DBF4, active compounds read low 0.953 | locus YDR054C, strain cdc34, active compounds read low 0.965 | locus YDR226W, strain ADK1, active compounds read low 0.949 | locus YER123W, strain YCK3, active compounds read low 0.766 | locus YER133W, strain GLC7, active compounds read low 0.87 | locus YFL009W, strain cdc4, active compounds read low 0.969 | locus YFL029C, strain CAK1, active compounds read low 0.946 | locus YFR003C, strain YPI1, active compounds read low 0.962 | locus YFR019W, strain FAB1, active compounds read low 0.887 | locus YFR028C, strain CDC14, active compounds read low 0.958 | locus YGR040W, strain KSS1, active compounds read low 0.724 | locus YGR052W, strain FMP48, active compounds read low 0.722 | locus YGR092W, strain DBF2, active compounds read low 0.487 | [2] 0.805 | locus YHR082C, strain KSP1, active compounds read low 0.737 | locus YHR205W, strain SCH9, active compounds read low 0.666 | locus YIL147C, strain SLN1, active compounds read low 0.958 | [3] 0.749 | locus YJL128C, strain PBS2, active compounds read low 0.944 | locus YJL157C, strain FAR1, active compounds read low 0.778 | locus YJR016C, strain ILV3, active compounds read low 0.955 | locus YJR066W, strain TOR1 (second series), active compounds read low 0.64 | [4] 0.559 | locus YKL067W, strain YNK1, active compounds read low 0.786 | locus YKL101W, strain HSL1, active compounds read low 0.829 | locus YKL193C, strain SDS22, active compounds read low 0.972 | locus YKL203C, strain TOR2, active compounds read low 0.766 | [5] 0.877 | locus YLR403W, strain SFP1, active compounds read low 0.663 | locus YML070W, strain DAK1, active compounds read low 0.852 | locus YMR001C, strain CDC5, active compounds read low 0.959 | locus YMR277W, strain FCP1, active compounds read low 0.961 | locus YNL006W, strain LST8, active compounds read low 0.974 | locus YNL161W, strain CBK1, active compounds read low 0.971 | [6] 0.739 | locus YNL207W, strain RIO2, active compounds read low 0.961 | locus YNL222W, strain SSU72, active compounds read low 0.955 | locus YOL078W, strain AVO1, active compounds read low 0.962 | locus YOL136C, strain PFK27, active compounds read low 0.838 | locus YOR119C, strain RIO1, active compounds read low 0.831 | [7] 0.829 | locus YOR329C, strain SCD5, active compounds read low 0.97 | locus YPL153C, strain RAD53, active compounds read low 0.68 | locus YPL209C, strain IPL1, active compounds read low 0.976 | [8] 0.869 | locus YPR025C, strain CCL1, active compounds read low 0.957 | locus YPR106W, strain ISR1, active compounds read low 1.01 | locus YPR111W, strain DBF20, active compounds read low 0.976 | strain NNK1, active compounds read low 0.966 | strain TSCII, active compounds read low 0.963
